According to PubChem BioAssay AID1240 (Sanford-Burnham Center for Chemical Genomics, 2008):
Among all 50,000 compounds or so, about 800 (1.6%) showed an effect of 50% or more. The list comes from a sample in which strong results are over-represented; it also holds similar structures and randomly drawn compounds.

The compounds below were run against Bcl-2-like protein 10 (Homo sapiens) (UniProt Q9HD36) (assay: Phenotype converters, Bcl-B/TR3 peptide binding displacement, primary biochemical FP (AID 1240;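 further: 0% = Bcl-B with tracer peptide and DMSO and 100% = tracer peptide lacking Bcl-B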)). Details: GST-Bcl-B / FITC-TR3 peptide fluorescence polarization; stronger effect = higher value; compound at 3.75 mg/L.
Bcl-2-like protein 10 (Homo sapiens), sequence (Q9HD36 whole entry, looked up): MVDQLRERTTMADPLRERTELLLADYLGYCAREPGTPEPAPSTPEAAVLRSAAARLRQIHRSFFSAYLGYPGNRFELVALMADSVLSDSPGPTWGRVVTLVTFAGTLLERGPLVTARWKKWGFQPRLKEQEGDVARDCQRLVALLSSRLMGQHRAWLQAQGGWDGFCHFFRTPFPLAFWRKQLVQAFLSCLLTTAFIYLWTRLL
`Cc1ccc(-c2nc(-c3cccnc3)no2)cc1[N+](=O)[O-]` showed a displacement of 21.4%.
`COc1ccc(N2C(=O)NC(=O)/C(=C/c3ccc(-c4ccc([N+](=O)[O-])cc4Cl)o3)C2=O)cc1` gave a displacement of 20.3%.
For `CCOC(=O)C1=C(O)CSC1=Nc1ccc(Cl)cc1`, the displacement was -6.7%.
For `COc1ccc(NC(=O)CCN2C(=O)/C(=C/c3cccs3)SC2=S)cc1`, the displacement was 82.8%.
Compound `CCCC1=NN(c2ccc([N+](=O)[O-])cc2)C(=O)/C1=C\N(C)C` has a displacement of -5.5%.
In the case of `O=C(CSc1nc(-c2ccccc2)c(-c2ccccc2)o1)Nc1ccccc1`, the displacement is reported as -4.2%.
For `CCCOc1cccc(C(=O)Nc2ccc(I)cc2Cl)c1`, the displacement was 10.7%.
`COc1ccc(C=C2C(=O)N(C)C(=O)N(C)C2=O)cc1OC` showed a displacement of 0.6%.
With `Cc1onc(-c2ccccc2Cl)c1C(=O)NC12CC3CC(CC(C3)C1)C2` the displacement was 1%.
Compound `O=C(Nc1cccc(-c2nc3cc(Cl)ccc3o2)c1)c1ccc(Cl)cc1` has a displacement of 0.2%.
`O=C(c1cccc2ccccc12)N1CCN(c2nc3ccc([N+](=O)[O-])cc3s2)CC1` showed a displacement of 28.9%.
Work on `Cc1cc(C)nc(SCC(=O)Nc2ccc(C)c(NC(=O)CSc3nc(C)cc(C)n3)c2)n1` yielded a displacement of 23.5%.
Work on `COc1ccc(/C=C2\C=C(c3ccc(Cl)cc3)OC2=O)c(OC)c1` yielded a displacement of 25.2%.
In the case of `COc1cccc(C2NC(=S)NC(C)=C2C(=O)Nc2cccc(Cl)c2)c1` (stereo unspecified), the displacement is reported as -14%.
`O=C(NC(=S)Nc1ccc2oc3ccccc3c2c1)c1ccccc1` gave a displacement of 91.8%.
`COc1cc(/C=C2/C(=N)N3N=C(C(C)C)SC3=NC2=O)cc(Cl)c1OCCOc1ccccc1` was tested, and the displacement was -39%.
Compound `O=c1oc2ccc(Br)cc2cc1-c1nc(-c2ccc([N+](=O)[O-])cc2)cs1` has a displacement of -7.2%.
For `CCOc1ccc(C2=C/C(=C/c3ccc(OC)cc3)C(=O)O2)cc1`, the displacement was -0.6%.
For `CC(=O)c1c(C(=O)O)cccc1C(=O)O`, the displacement was 4.4%.
With `Cn1c(O)c(N=NC(=O)c2ccccc2NC(=O)c2ccccc2)c2ccccc21` the displacement was -4%.
With `CCOC(=O)C1=C(O)/C(=C/c2ccc(N(C)C)cc2)SC1=Nc1ccc([N+](=O)[O-])cc1` the displacement was 15.5%.
In the case of `CCOC(=O)c1c(C)n(C)c2c1cc(O)c1ccccc12`, the displacement is reported as -0.3%.
Work on `O=C1CSC(c2cn(-c3ccccc3)nc2-c2ccc(Cl)cc2)N1Cc1ccccc1` (stereo unspecified) yielded a displacement of -6.5%.
Work on `NC1=NC(=O)/C(=C\C=C\c2ccccc2)S1` yielded a displacement of 154%.
`COc1cccc(C2C(C(=O)Nc3ccccc3)=C(C)N=c3s/c(=C\c4c[nH]c5ccccc45)c(=O)n32)c1` (stereo unspecified) gave a displacement of 113%.
Work on `O=C1OC(/C=C/c2ccccc2)=NC/1=C/c1ccccc1` yielded a displacement of 13.6%.
`CCOc1cc(/C=C2\SC(=S)N(CCS(=O)(=O)O)C2=O)ccc1O` gave a displacement of -60.3%.
For `CSc1ccc(S(=O)(=O)NCc2ccccc2C)cc1`, the displacement was 16.3%.
`COc1ccc(CC(=O)O/N=C(\N)Cc2ccc([N+](=O)[O-])cc2)cc1OC` gave a displacement of 14.2%.
Compound `O=C(Nc1ccc(Cl)c(Cl)c1)C(c1ccccc1)c1ccccc1` has a displacement of 15.4%.
`O=C(Cn1cc(/C=C2/C(=O)NC(=S)N(c3ccccc3F)C2=O)c2ccccc21)Nc1ccccc1` was tested, and the displacement was 30.7%.
In the case of `Cc1cccc(N2CCN(C(=O)Nc3ccc(Cl)c(Cl)c3)CC2)c1C`, the displacement is reported as -0.9%.
`O=C(O)CCCN1C(=O)/C(=C\c2ccc(-c3ccc(Br)cc3)o2)SC1=S` was tested, and the displacement was -65.6%.
Compound `Cc1nn(Cc2cccc(Cl)c2)c(N)c1-c1ccccc1` has a displacement of -9%.
`CC1(C)CC(NCC(=O)OC2CCCCC2)CC(C)(C)N1` showed a displacement of 12.1%.
In the case of `O=C1NC(=O)N(c2ccccc2)C(=O)/C1=C\c1ccc(Cl)cc1`, the displacement is reported as 1.4%.
Compound `COc1ccc(CNC(=O)Cc2ccc(Br)cc2)cc1` has a displacement of 0%.
Work on `CCCC1=NN2C(=N)/C(=C/c3ccc(OCc4ccc(F)cc4)c(OCC)c3)C(=O)N=C2S1` yielded a displacement of -6.7%.
For `O=C1c2cccc3cccc(c23)C(=O)N1Nc1ccc([N+](=O)[O-])cc1`, the displacement was 3.8%.
With `CC1CC(C)CN(C(=O)c2ccc(Cl)cc2Cl)C1` (stereo unspecified) the displacement was -3.8%.
For `Cc1ccc(/C=C2\SC(=Nc3ccc(F)cc3)NC2=O)o1`, the displacement was 101%.
For `Cc1ccc(C)c(NC(=O)c2c(-c3ccccc3Cl)noc2C)c1`, the displacement was 9.9%.
Work on `Cc1cc(Nc2ccc3c(c2)OCO3)n2c(nc3ccccc32)c1C#N` yielded a displacement of 135%.
With `COc1ccc(-c2nnc(-c3cccc([N+](=O)[O-])c3)o2)cc1` the displacement was 5.8%.
`N#C/C(=C/c1cc([N+](=O)[O-])ccc1Cl)C(=O)Nc1cccc(Br)c1` gave a displacement of -3.3%.
`Cc1ccc(/C=C(\C#N)c2nc(-c3cccc(Br)c3)cs2)o1` gave a displacement of 164%.
`CSc1ccc(/C=N\NC(=O)COc2ccc(C)cc2)cc1` was tested, and the displacement was 11.8%.
`Cc1ccc(C)c(NC(=O)C2C3C4CCC(C4)C23)c1` (stereo unspecified) was tested, and the displacement was -7.2%.
Work on `COc1ccccc1-c1coc2cc(OC(=O)c3ccc(Cl)cc3Cl)ccc2c1=O` yielded a displacement of 63.9%.
Work on `COc1ccc(CN=Cc2c(O)n(-c3ccc(Cl)cc3)c(=O)[nH]c2=O)cc1` yielded a displacement of -6.6%.
`CCOC(=O)C1=C(C)N=c2s/c(=C\c3ccc(C)cc3)c(=O)n2C1c1cccc([N+](=O)[O-])c1` (stereo unspecified) showed a displacement of 127%.
Work on `O=C1N=c2ccc(Cl)cc2=C1c1sc(NS(=O)(=O)Cc2ccccc2)nc1O` yielded a displacement of -7.2%.
With `COc1ccc(Cl)cc1C(=O)Nc1cccc2nsnc12` the displacement was 12.8%.
`O=c1c2c(nc3cc(-c4cccs4)[nH]n13)CCCC2` gave a displacement of 20.5%.
Work on `N#Cc1ccccc1NC(=O)c1ccc(-c2ccccc2)cc1` yielded a displacement of 12.6%.
`Cc1cc(C(=O)Nc2cccc(C)c2C)ccc1[N+](=O)[O-]` showed a displacement of 15.9%.
Work on `Cc1ccc(-c2ccc(C(=O)Nc3ccc(N4CCOCC4)cc3)o2)cc1Cl` yielded a displacement of 10.8%.
Work on `COC(=O)C1=C(C)NC2=C(C(=O)c3ccccc32)C1c1ccc(-c2ccc([N+](=O)[O-])cc2Br)o1` (stereo unspecified) yielded a displacement of 46.9%.
For `Cc1ccc(-c2noc(COc3ccc4ccccc4c3)n2)cc1`, the displacement was 11%.
Compound `S=c1n(CN2CCOCC2)nnn1-c1ccccc1` has a displacement of -5.3%.
`CCc1cc2c(C)cc(=O)oc2cc1OC(C)=O` gave a displacement of 10.1%.
`COc1ccc(/C=c2\sc3nnc(-c4ccc(C)cc4)n3c2=O)c(OC)c1` gave a displacement of 73.8%.
Work on `O=C(NNC(=O)c1ccc2c(c1)OCO2)NC1CCCCC1` yielded a displacement of 10.1%.
With `CNC(=O)c1cc2cc(OC)ccc2n1CCN(C)C` the displacement was -11.4%.
`CC1=NN(C(=O)c2ccc([N+](=O)[O-])cc2)C(O)(C(F)(F)F)C1` (stereo unspecified) gave a displacement of 6.8%.
`O=C(O)CCC(=O)N1N=C(c2cccs2)CC1c1ccccc1Cl` (stereo unspecified) gave a displacement of -8.4%.
`COc1cccc(-n2c(O)c(/C=C3\C=c4ccccc4=N3)c(=O)[nH]c2=O)c1` showed a displacement of -0.4%.
`O=C(COc1ccc([N+](=O)[O-])cc1)NNC(=O)c1ccccc1Cl` gave a displacement of 11.6%.
With `O=C(CCCN1C(=O)/C(=C\c2cccs2)SC1=S)Nc1ccccn1` the displacement was 13.2%.
Work on `CCOc1ccccc1NC(=O)CN1C(=O)/C(=C/c2cccc(Br)c2)SC1=S` yielded a displacement of 78.7%.
`COc1cc(/C=C/c2[nH]c(=O)[nH]c(=O)c2[N+](=O)[O-])cc(Br)c1OCc1ccccc1` showed a displacement of 15.6%.
Compound `CCN1C(=O)/C(=C\c2ccc(F)cc2)C(C(=O)OC)=C1C` has a displacement of 34.2%.
`COc1ccc(/C=C2\C=C(c3ccc(C)cc3)OC2=O)cc1C` gave a displacement of 10.4%.
`O=C(Nc1ccc(-c2nc3ncccc3o2)cc1)c1ccc(-c2cccc(Cl)c2)o1` was tested, and the displacement was 14.3%.
With `CCCC1=C(C(=O)OCC)C(c2ccc(CC)cc2)NC(=O)N1` (stereo unspecified) the displacement was -8.5%.
`Cc1cc(/C=C2/SC(=S)NC2=O)c(-c2ccccc2)n1-c1ccccc1` gave a displacement of 0.7%.
Compound `O=C(Nc1ccc(Nc2ccccc2)cc1)c1ccc(Cl)cc1Cl` has a displacement of -13.5%.
With `O=C(Nc1nccs1)c1ccc2c(c1)OCO2` the displacement was 32.1%.
Work on `Cc1ccc(N(CC(=O)N(Cc2ccccc2)Cc2ccccc2)S(C)(=O)=O)cc1` yielded a displacement of -7.5%.
For `Cc1ccc(/C=C(/C#N)C(=O)Nc2cccc(Br)c2)o1`, the displacement was -37.3%.
`CC(C)CNC(=O)c1cccc(NC(=O)CN2C(=O)c3ccccc3C2=O)c1` was tested, and the displacement was 13.8%.
In the case of `O=c1/c(=C/c2ccc(Sc3ccccc3)o2)sc2nc3ccccc3n12`, the displacement is reported as 48.5%.
`COc1ccc(NC(=O)C2=C(C)NC(=O)NC2c2cccc(OC)c2)cc1` (stereo unspecified) was tested, and the displacement was -15.9%.
Work on `COc1ccc(/C=C2/C(=N)N3N=C(C(C)C)SC3=NC2=O)cc1OC` yielded a displacement of 133%.
Work on `CCOC(=O)c1ccc(-c2ccc(/C=C3/C(=O)NN(c4cccc(Cl)c4)C3=O)o2)cc1` yielded a displacement of -1.9%.
`O=c1c(-c2cccs2)[n+]([O-])c2ccccc2n1O` showed a displacement of 69.4%.
In the case of `Brc1ccc(C=NN2CCN(Cc3ccccc3)CC2)cc1`, the displacement is reported as -17.6%.
`CCOC(=O)C1=C(C)N=c2s/c(=C\c3ccccn3)c(=O)n2C1c1ccc(OC)c(OC)c1` (stereo unspecified) was tested, and the displacement was 42.1%.
With `CCC(c1ccccc1)c1nnc(NC(=O)Nc2cccc(Cl)c2)s1` (stereo unspecified) the displacement was -0.8%.
`COc1ccc(C2=C/C(=C\c3ccc4c(c3)OCO4)C(=O)O2)cc1` was tested, and the displacement was 117%.
`N#Cc1c(NC(=O)c2ccc(S(=O)(=O)c3ccccc3)cc2)sc2c1CCCC2` gave a displacement of 83.9%.
Compound `O=C1/C(=C/c2cccc3ccccc23)SC(=S)N1Cc1ccco1` has a displacement of 79.2%.
In the case of `O=C1ON=C(c2ccc(Cl)cc2)/C1=C/c1ccc(O)cc1`, the displacement is reported as 4.4%.
`CC(=O)Oc1ccc(C(=O)N2c3ccccc3Sc3ccccc32)cc1` gave a displacement of -7.2%.
Work on `COc1ccc(/C=C2\C(=O)NC(=O)N(c3cccc(Br)c3)C2=O)cc1OC` yielded a displacement of 120%.
With `Cc1cccc(N2C(=O)Cn3c2nc2c3c(=O)n(C)c(=O)n2C)c1` the displacement was -5.8%.
For `COC(=O)c1ccc(/C=N/NC(=O)CCc2c(C)n[nH]c2C)cc1`, the displacement was 4.2%.
In the case of `C/C(=N\NC(=O)CCc1c(C)n[nH]c1C)c1ccc(N)cc1`, the displacement is reported as -4%.
Work on `CN(C)c1ccc(/C=C/C(=O)c2ccc3c(c2)OCCO3)cc1` yielded a displacement of -18.8%.
`CCOc1ccc(S(=O)(=O)N(CC(=O)NC)c2ccc(C)cc2)cc1` was tested, and the displacement was 1.7%.
`CCOc1cc(/C=C2\SC(=S)N(CC(C)C)C2=O)ccc1O` was tested, and the displacement was 15.9%.
In the case of `O=C(CCCN1C(=O)c2cccc3cccc(c23)C1=O)OC/C=C/c1ccccc1`, the displacement is reported as 6.6%.
Work on `O=C(/C=C/c1ccc(-c2ccc(Cl)cc2Cl)o1)c1ccco1` yielded a displacement of 3.4%.
Compound `CCOC(=O)C1=C(O)/C(=C/c2ccc(F)cc2)SC1=Nc1ccc([N+](=O)[O-])cc1` has a displacement of 59.1%.
`CCOc1cccc(-c2cc(C(=O)Nc3nnc(C)s3)c3ccccc3n2)c1` gave a displacement of 135%.
`Cc1ccc(/C(O)=C/c2nc3ccccc3[nH]c2=O)o1` gave a displacement of 130%.
